# PRMT1 FP inh: PRMT1 (human) inhibition, primary screen. Q99873. recombinant PRMT1, activity-based probe fluorescence polarization. inhibition, % at 2.79 µM. 370,000 compounds, 1.3% hits. AID 652257;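 active means inhibition above about 21% made by adding two undisclosed values, limit read from the data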
# ABHD5-PLIN5 inh: blocks binding of human ABHD5 to perilipin-5 | 360,000 compounds, 0.78% hits | Split G. princeps luciferase complementation, luminescence, 4 h | inhibition, % at 4 µM;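 active means inhibition above the mean inhibition across every tested compound plus 3 SD, cut at about 22% in these data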
# UHRF1 MBD2 ctr: human UHRF1 methylated DNA binding inhibitors. UHRF1 binding to methylated oligo, TR-FRET. inhibition, % at 4.4 µM. Q96T88. 370,000 compounds, 0.75% hits. AID 687016; in the data active means inhibition above about 21%;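 further: UHRF1 SRA domain binding a hemimethylated CpG hairpin DNA probe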
# Target sequence (Q96T88 whole entry, looked up, the tested form may be a part): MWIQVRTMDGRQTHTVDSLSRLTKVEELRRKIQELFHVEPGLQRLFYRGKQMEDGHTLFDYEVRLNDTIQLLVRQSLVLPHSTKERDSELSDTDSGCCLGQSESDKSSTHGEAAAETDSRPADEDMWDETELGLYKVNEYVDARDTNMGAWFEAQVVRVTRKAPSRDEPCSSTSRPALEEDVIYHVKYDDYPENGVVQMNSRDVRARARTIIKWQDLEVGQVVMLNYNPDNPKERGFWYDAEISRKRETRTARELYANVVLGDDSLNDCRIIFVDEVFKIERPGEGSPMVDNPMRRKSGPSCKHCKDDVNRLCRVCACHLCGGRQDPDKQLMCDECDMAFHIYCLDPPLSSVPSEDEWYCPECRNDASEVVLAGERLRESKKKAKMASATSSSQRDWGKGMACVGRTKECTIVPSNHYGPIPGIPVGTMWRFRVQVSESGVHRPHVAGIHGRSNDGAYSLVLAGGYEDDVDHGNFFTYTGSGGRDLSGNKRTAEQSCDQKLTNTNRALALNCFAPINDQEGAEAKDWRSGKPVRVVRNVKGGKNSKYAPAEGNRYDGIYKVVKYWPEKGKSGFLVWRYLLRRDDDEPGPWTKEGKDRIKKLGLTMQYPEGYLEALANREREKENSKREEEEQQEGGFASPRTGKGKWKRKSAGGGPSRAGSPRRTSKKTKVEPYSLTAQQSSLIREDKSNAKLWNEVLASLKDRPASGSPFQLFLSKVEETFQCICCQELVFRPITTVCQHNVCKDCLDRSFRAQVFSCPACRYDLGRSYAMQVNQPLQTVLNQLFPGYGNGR
# LEDGF integ inh: blocks HIV-1 LEDGF/p75-dependent DNA integration; TR-FRET IN-LEDGF/p75 DNA integration, Eu/Cy5; inhibition, % at 3.7 µM; 370,000 compounds, 0.64% hits; AID 743269;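 active means inhibition above the screen-wide mean plus 3 SD, cut at about 13% in these data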;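 further: signal is the Cy5 over europium emission ratio at 671 and 618 nm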
# rCAG binder: molecules binding r(CAG) RNA repeats | inhibition, % at 3 µM | r(CAG) RNA repeat, TO-PRO-1 dye displacement fluorescence | 370,000 compounds, 1.3% hits;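 active means inhibition above the plate cutoff, the mean of all test compounds on that plate plus 3 SD, cut at about 35% in these data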;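 further: higher means more dye released from RNA so lower well fluorescence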
# MBD2 inh: inhibitors of human MBD2 binding to methylated oligonucleotide | 370,000 compounds, 0.31% hits | inhibition, % at 4.4 µM | Q9UBB5 | TR-FRET; in the data active means inhibition above about 13%
# Numbers stand for hits; – = inactive; · = no result given; ! = not confirmed by another sample. Shown are actives, neighbours in structure and some others; about 4.1% of the full set was active somewhere.
SMILES,PRMT1 FP inh,ABHD5-PLIN5 inh,UHRF1 MBD2 ctr,LEDGF integ inh,rCAG binder,MBD2 inh
COC(=O)c1ccc2nc(-c3cccc(Cl)c3)c(CC3CCCCC3)n2c1,–,–,22,–,–,–
O=C(O)c1ccc(Cl)c(NC(=S)NC(=O)c2ccccc2[N+](=O)[O-])c1,23,–,–,–,–,–
CC(C)C[C@H]1COc2cc(Br)ccc2S(=O)(=O)N1,–,–,–,–,–,–
Cc1cc(C(=O)NN=Cc2cccc(O)c2)n[nH]1,–,·,–,–,–,–
O=C(NCCc1ccc(Cl)cc1)c1ccc2c(c1)ncn2C1CCCCC1,–,·,–,–,–,–
O=C(OCc1cc(=O)n2ccsc2n1)c1ccccc1O,–,–,–,–,–,–
Cc1ccc(S(=O)(=O)N(C)C)cc1NC(=O)CCc1c[nH]c2ccccc12,–,–,–,–,–,–
COc1ccc(/C=N/N2C(=O)CSC2=S)cc1,–,–,63.3,–,–,–
Cc1ccc(Oc2ccc3c(c2)C(=O)N(c2ccc(S(=O)(=O)Nc4nccs4)cc2)C3=O)cc1,–,–,–,–,61.1,–
COC(=O)[C@]12C=CCN1[C@@H](c1ccc(OC)c(OC)c1)c1c(c3ccccc3n1S(=O)(=O)c1ccc(C)cc1)C2,–,·,–,–,–,–
O=S1(=O)c2ccc(N3CCSCC3)cc2Oc2ccccc2CN1Cc1cn(Cc2ccc(Cl)cc2)nn1,–,·,–,–,–,–
CS(=O)(=O)c1ccc(N)c(SSc2cc(S(C)(=O)=O)ccc2N)c1,87,83,–,–,–,–
CC(=O)Nc1ccc(S(=O)(=O)NCC2CCN(C(=O)C(=O)c3cccs3)CC2)cc1,–,·,–,–,–,–
CCCCN1C(=O)c2ccccc2NC1c1ccc(OC)c(COc2ccc(NC(C)=O)cc2)c1 (configuration not stated),–,·,–,–,·,–
COc1ccc(C2C(C(=O)N3CCOCC3)CC(=O)N2c2ccc(OC)cc2)cc1 (configuration not stated),–,·,–,–,–,–
Cc1ccc(NC(=O)Cc2ccc(F)cc2)c(S(=O)(=O)N2CCOCC2)c1,–,·,–,–,–,–
O=c1cc(O)c2sc(Nc3ccc(F)c(Cl)c3)nc2[nH]1,–,–,–,–,35,–
O=C(NCc1ccco1)c1ccccc1-c1ccccc1,–,–,–,–,–,–
CCC1=NN2C(=N)/C(=C\c3cccn3-c3ccc(C)cc3C)C(=O)N=C2S1,–,–,30,–,–,–
CC[n+]1c(/C=C/N(C)c2ccccc2)n(-c2ccccc2)c2ccc(-c3nc4ccccc4s3)cc21,·,36,·,·,·,·
C/C=C/C=C\C(=O)Nc1cccc(C2=NOC3(C2)C[C@@H](C(N)=O)N(C(=O)c2cc([N+](=O)[O-])cc([N+](=O)[O-])c2)C3)c1 (some centres not stated),23.2,–,–,–,–,–
COc1cc(-n2c(C)nc3cc(C(=O)N4CCN(C(C)=O)CC4)ccc32)cc(OC)c1OC,–,·,–,–,–,–
COC(=O)[C@]12C[C@H](CC(=O)N3CCSCC3)C(=O)N(Cc3ccc4c(c3)OCO4)C1=C[C@H](C(C)C)O[C@@H]2C1CC1,–,·,–,–,–,–
CCCCc1c(-c2ccc(F)cc2F)ncn1CCc1ccccc1OC,–,–,–,–,–,–
COc1ccc(C(=O)NC2CC2)cc1OC1CCN(Cc2ccc(F)cc2Cl)CC1,–,–,29.3,–,–,–
SMILES,PRMT1 FP inh,ABHD5-PLIN5 inh,UHRF1 MBD2 ctr,LEDGF integ inh,rCAG binder,MBD2 inh
C=C(C)CN=CC1(C)CCC(C)=CO1 (configuration not stated),–,–,37,–,–,–
Cc1[nH]c(=S)c(C#N)c(-c2ccco2)c1C(=O)N(C)C,30.6,–,–,–,–,–
CC(C)C[C@@H](CNCC(=O)[C@H](CC(=O)O)NC(=O)c1[nH]cnc1C(=O)N[C@H](CN)CC(C)C)NC(=O)c1nc[nH]c1C(=O)N[C@@H](C)C(=O)O,–,–,22,–,–,–
O=C(CN1CCCCCCC1)Nc1cc(Cl)cc(Cl)c1,–,–,57,–,–,–
CCc1cccc(C)c1NC(=O)c1cccc(N(C)C)c1,23.3,–,–,–,–,–
O=C1NN(c2ccc(Br)cc2)C(=O)/C1=C\c1ccc(O)cc1O,–,–,–,–,45.9,–
CN1[C@@H](Cc2ccccc2)COc2cccc(N3CCCC3)c2S1(=O)=O,–,·,–,–,–,–
CCn1c(CCNC(=O)c2cccs2)nnc1SCC(=O)c1ccc(OC)cc1,22,–,–,–,–,–
CC(C)(C)OC(=O)NCc1cc2c(cc1/C=C/S(=O)(=O)NCc1ccc(F)cc1)OCO2,–,·,–,–,–,–
CCOc1ccc(NC(=O)CSc2nccn(-c3ccc4c(c3)OCCO4)c2=O)cc1,22,–,–,–,–,–
CCC(NC(=O)Nc1ccc(O)cc1)(C(F)(F)F)C(F)(F)F,–,–,–,15,–,–
COc1ccc(N2C(=O)CC(c3ccccc3)CC2=O)cc1,–,–,–,–,–,–
O=C(N/N=C/c1sc2ccccc2c1O)c1cccc2ccccc12,55.0,–,–,–,–,–
CCOc1cc(C2CC(=O)N3CN(C4CCCCC4)CSC3=C2C#N)ccc1O (configuration not stated),32,–,–,–,–,–
COc1ccc(C(=O)c2coc(-c3ccccc3C(=O)O)c2C(=O)O)cc1,–,–,–,–,–,–
CCOC(=O)C(N)CSC1CC(=O)N(CCc2ccccc2)C1=O (configuration not stated),22,–,–,–,–,–
COCc1cc(N2CCN(C(=O)OC(C)(C)C)C[C@H]2C)ccc1N1CCN(Cc2ccccc2)[C@H](C)C1,–,·,–,–,–,–
CCCOc1ccc(-c2cc(C(F)(F)F)c(C#N)c(SCC(=O)O)n2)cc1,–,–,–,–,–,–
NC(=O)N[C@@H](Cc1c[nH]c2ccccc12)C(=O)OCC(=O)N1CCCCC1,–,–,24.1,–,–,–
O=C(NCc1cccs1)C1C2C=CC3(CN(Cc4ccccc4)C(=O)C13)O2 (configuration not stated),–,·,–,–,–,–
C[C@@H]1CN(C(=O)OC(C)(C)C)CCN1c1ccc(N2CC[C@H](O)C2)c(C#N)c1,–,·,–,–,–,–
O=C1CCC[C@H]2C[C@H](NCCc3ccncc3)CC[C@]23CCCN13,–,·,–,–,·,–
CCOc1cc(/C=C2\SC(=N)N(c3nonc3N)C2=O)ccc1OCCN1CCOCC1,–,–,–,–,40.1,–
CC1(C)CC(=O)C=C(C#CC2CC2)C1,–,·,22.9,–,–,–

# High-throughput results as filed in PubChem BioAssay.
